Common to all, as to test: PBM; 200 nM protein, PBS
Holding throughout (details): dsDNA, one strand shown

For assay [1], the target named is NKX2-5 (Homo sapiens, UniProt P52952 125-210, R139K).
Assay [2] addresses T1, NKX2-4 (Homo sapiens, UniProt Q9H2Z4 175-261, P217L).
T1 sequence: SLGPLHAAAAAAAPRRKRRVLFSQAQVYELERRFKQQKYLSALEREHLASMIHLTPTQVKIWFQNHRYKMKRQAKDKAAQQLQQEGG

Assay [3] has as its target T2, NKX2-4 (Homo sapiens, UniProt Q9H2Z4 175-261, T231S).
T2 sequence: T1 sequence with L43P, T57S

For assay [4], the target named is T3, NKX2-4 (Homo sapiens, UniProt Q9H2Z4 175-261).
T3 sequence: T1 sequence with L43P

The target in assay [5] is T4, NKX2-6 (Homo sapiens, UniProt A6NCS4 118-204, R150C).
T4 sequence: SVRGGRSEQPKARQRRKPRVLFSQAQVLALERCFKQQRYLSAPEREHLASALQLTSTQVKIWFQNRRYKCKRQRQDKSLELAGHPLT

The target in assay [6] is T5, NKX2-6 (Homo sapiens, UniProt A6NCS4 118-204).
T5 sequence: T4 sequence with C33R

Assay [7] concerns the target T6, NKX2-4 (Homo sapiens, UniProt Q9H2Z4 175-261, R246Q).
T6 sequence: T1 sequence with L43P, R72Q

Assay [8] concerns the target T7, NKX2-6 (Homo sapiens, UniProt A6NCS4 118-204, F151L).
T7 sequence: T4 sequence with C33R, F34L

Assay [9] deals with NKX3-2 (Homo sapiens, UniProt P78367 192-278, P234S).
For assay [10], the target named is NKX2-5 (Homo sapiens, UniProt P52952 125-210).
Assay [11] deals with NKX3-2 (Homo sapiens, UniProt P78367 192-278).

Where a chain is given by its changes, count along the chain named.

Sequence of NKX3-2 (Homo sapiens, UniProt P78367 192-278, P234S) (P78367 192-278 P234S): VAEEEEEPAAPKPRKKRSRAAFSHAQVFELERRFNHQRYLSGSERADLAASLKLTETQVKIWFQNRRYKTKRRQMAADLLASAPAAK
Sequence of NKX2-5 (Homo sapiens, UniProt P52952 125-210, R139K) (P52952 125-210 R139K): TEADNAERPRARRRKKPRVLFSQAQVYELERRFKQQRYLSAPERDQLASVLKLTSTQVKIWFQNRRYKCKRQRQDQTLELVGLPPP
Sequence of NKX2-5 (Homo sapiens, UniProt P52952 125-210) (P52952 125-210): as the sequence (P52952 125-210 R139K) above, with K15R counted along it
Sequence of NKX3-2 (Homo sapiens, UniProt P78367 192-278) (P78367 192-278): as the sequence (P78367 192-278 P234S) above, with S43P counted along it

Turning to GGCACTTA, the binding signal with NKX2-5 [1] was 13.1 upbm affinity estimate (log intensity, higher = more binding, comparable within an allelic series); in the assay with NKX2-4 [2], 12.7 upbm affinity estimate (log intensity, higher = more binding, comparable within an allelic series); with NKX2-4 [3], 13.1 upbm affinity estimate (log intensity, higher = more binding, comparable within an allelic series); in the assay with NKX2-4 [4] it was 12.6 upbm affinity estimate (log intensity, higher = more binding, comparable within an allelic series); with NKX2-6 [5], 12.1 upbm affinity estimate (log intensity, higher = more binding, comparable within an allelic series); with NKX2-6 [6], 13.8 upbm affinity estimate (log intensity, higher = more binding, comparable within an allelic series). Further, the binding signal in the assay with NKX2-4 [7] was 13.2 upbm affinity estimate (log intensity, higher = more binding, comparable within an allelic series); with NKX2-6 [8] it was 11.4 upbm affinity estimate (log intensity, higher = more binding, comparable within an allelic series); with NKX3-2 [9] it was 13.3 upbm affinity estimate (log intensity, higher = more binding, comparable within an allelic series); with NKX2-5 [10], 13 upbm affinity estimate (log intensity, higher = more binding, comparable within an allelic series); with NKX3-2 [11] it was 13.4 upbm affinity estimate (log intensity, higher = more binding, comparable within an allelic series).
On to ACACTTAA, for which the binding signal with NKX2-5 [1] is 13 upbm affinity estimate (log intensity, higher = more binding, comparable within an allelic series); in the assay with NKX2-4 [2] it was 12.6 upbm affinity estimate (log intensity, higher = more binding, comparable within an allelic series); with NKX2-4 [3] it was 13 upbm affinity estimate (log intensity, higher = more binding, comparable within an allelic series); with NKX2-4 [4], 12.5 upbm affinity estimate (log intensity, higher = more binding, comparable within an allelic series); with NKX2-6 [5], 12 upbm affinity estimate (log intensity, higher = more binding, comparable within an allelic series); with NKX2-6 [6], 13.8 upbm affinity estimate (log intensity, higher = more binding, comparable within an allelic series). In addition, the binding signal was 13.1 upbm affinity estimate (log intensity, higher = more binding, comparable within an allelic series) with NKX2-4 [7]; 11.5 upbm affinity estimate (log intensity, higher = more binding, comparable within an allelic series) with NKX2-6 [8]; 12.7 upbm affinity estimate (log intensity, higher = more binding, comparable within an allelic series) with NKX3-2 [9]; 12.8 upbm affinity estimate (log intensity, higher = more binding, comparable within an allelic series) in the assay with NKX2-5 [10]; 12.8 upbm affinity estimate (log intensity, higher = more binding, comparable within an allelic series) in the assay with NKX3-2 [11].
CCACTTGA: the binding signal is 13.4 upbm affinity estimate (log intensity, higher = more binding, comparable within an allelic series) with NKX2-5 [1]; 12.9 upbm affinity estimate (log intensity, higher = more binding, comparable within an allelic series) in the assay with NKX2-4 [2]; 13.3 upbm affinity estimate (log intensity, higher = more binding, comparable within an allelic series) with NKX2-4 [3]; 12.8 upbm affinity estimate (log intensity, higher = more binding, comparable within an allelic series) in the assay with NKX2-4 [4]; 12.3 upbm affinity estimate (log intensity, higher = more binding, comparable within an allelic series) in the assay with NKX2-6 [5]; 13.9 upbm affinity estimate (log intensity, higher = more binding, comparable within an allelic series) with NKX2-6 [6]. Moreover, the binding signal with NKX2-4 [7] is 13.5 upbm affinity estimate (log intensity, higher = more binding, comparable within an allelic series); with NKX2-6 [8] it was 11.5 upbm affinity estimate (log intensity, higher = more binding, comparable within an allelic series); with NKX3-2 [9], 12.5 upbm affinity estimate (log intensity, higher = more binding, comparable within an allelic series); in the assay with NKX2-5 [10] it was 13.2 upbm affinity estimate (log intensity, higher = more binding, comparable within an allelic series); in the assay with NKX3-2 [11], 12.6 upbm affinity estimate (log intensity, higher = more binding, comparable within an allelic series).
Regarding GTACTTGA, the binding signal with NKX2-5 [1] was 13 upbm affinity estimate (log intensity, higher = more binding, comparable within an allelic series); in the assay with NKX2-4 [2] it was 12.8 upbm affinity estimate (log intensity, higher = more binding, comparable within an allelic series); with NKX2-4 [3], 13.2 upbm affinity estimate (log intensity, higher = more binding, comparable within an allelic series); with NKX2-4 [4] it was 12.6 upbm affinity estimate (log intensity, higher = more binding, comparable within an allelic series); with NKX2-6 [5], 12.1 upbm affinity estimate (log intensity, higher = more binding, comparable within an allelic series); with NKX2-6 [6] it was 13.7 upbm affinity estimate (log intensity, higher = more binding, comparable within an allelic series). Moreover, the binding signal is 13.3 upbm affinity estimate (log intensity, higher = more binding, comparable within an allelic series) with NKX2-4 [7]; 11.1 upbm affinity estimate (log intensity, higher = more binding, comparable within an allelic series) with NKX2-6 [8]; 12.8 upbm affinity estimate (log intensity, higher = more binding, comparable within an allelic series) with NKX2-5 [10].
CTACTTGA: the binding signal in the assay with NKX2-5 [1] is 12.3 upbm affinity estimate (log intensity, higher = more binding, comparable within an allelic series); with NKX2-4 [2], 12.6 upbm affinity estimate (log intensity, higher = more binding, comparable within an allelic series); with NKX2-4 [3], 13 upbm affinity estimate (log intensity, higher = more binding, comparable within an allelic series); in the assay with NKX2-4 [4], 12.4 upbm affinity estimate (log intensity, higher = more binding, comparable within an allelic series); with NKX2-6 [5], 11.6 upbm affinity estimate (log intensity, higher = more binding, comparable within an allelic series); with NKX2-6 [6], 13.3 upbm affinity estimate (log intensity, higher = more binding, comparable within an allelic series). The binding signal in the assay with NKX2-4 [7] was 13.1 upbm affinity estimate (log intensity, higher = more binding, comparable within an allelic series); with NKX2-6 [8], 10.5 upbm affinity estimate (log intensity, higher = more binding, comparable within an allelic series); with NKX2-5 [10], 12.3 upbm affinity estimate (log intensity, higher = more binding, comparable within an allelic series).
AAGTACTC: the binding signal with NKX2-5 [1] is 12.7 upbm affinity estimate (log intensity, higher = more binding, comparable within an allelic series); with NKX2-4 [2] it was 12.7 upbm affinity estimate (log intensity, higher = more binding, comparable within an allelic series); in the assay with NKX2-4 [3] it was 13.1 upbm affinity estimate (log intensity, higher = more binding, comparable within an allelic series); with NKX2-4 [4], 12.6 upbm affinity estimate (log intensity, higher = more binding, comparable within an allelic series); with NKX2-6 [5], 11.8 upbm affinity estimate (log intensity, higher = more binding, comparable within an allelic series); with NKX2-6 [6], 13.6 upbm affinity estimate (log intensity, higher = more binding, comparable within an allelic series). The binding signal with NKX2-4 [7] is 13.2 upbm affinity estimate (log intensity, higher = more binding, comparable within an allelic series); in the assay with NKX2-6 [8] it was 10.8 upbm affinity estimate (log intensity, higher = more binding, comparable within an allelic series); with NKX3-2 [9], 12.7 upbm affinity estimate (log intensity, higher = more binding, comparable within an allelic series); with NKX2-5 [10] it was 12.6 upbm affinity estimate (log intensity, higher = more binding, comparable within an allelic series); in the assay with NKX3-2 [11], 12.8 upbm affinity estimate (log intensity, higher = more binding, comparable within an allelic series).
